Results filed as inconclusive are left out. Activity calls are given as the source filed them.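 Rule for the calls, unless noted: active = viability increase at or above a cutoff of the median across tested compounds plus 3 SD (cut at about 8.5% in these data, passing the limit was not always enough); inconclusive = some gains above the cutoff, reason not given; inactive = the rest.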
Key:
[1] = reduced viability of SK-BR-3 breast cancer cells – cell-based, 24 h, human, pilot screen (AID 572;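 active = viability at or below 10% of carrier control in both of two separate runs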;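 note: compound exposure lasted between 18 and 24 h rather than exactly 24 h; 100% = carrier-treated control wells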); details: SK-BR-3 viability, CellTiter-Glo luminescence, at 10 µM, stronger effect = lower value
[2] = HUVEC growth inhibition – cell-based, human, primary screen (AID 575;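 active = viability at or below 30% in both replicate assays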;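 note: 100% = median of untreated cell wells with 0.1% DMSO on each plate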); details: HUVEC proliferation, CellTiter-Glo luminescence, 72 h; at 10 µM; stronger effect = lower value
[3] = H69AR cell proliferation blockers – human, duplicate replicates, primary screen (AID 580;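 active = viability at or under a set limit in both replicates, limit being median viability minus 3 SD, cut at about 48% in these data, passing the limit was not always enough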;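 note: 100% = mean luminescence of untreated wells and 0% = no signal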); details: H69AR lung tumor cells viability, ATP luminescence, 72 h; at 10 µM; stronger effect = lower value
[4] = MRP1 drug-resistance reversers in H69AR cells – cell-based, doxorubicin co-treatment, pilot screen (AID 601;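 active = viability loss from added drug above about 55%, and viability with drug at most 40%, in both replicates, limit read from the data, passing the limit was not always enough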); details: CellTiter-Glo, 72 h, at 10 µM; for differential viability (reversal): stronger effect = higher value
[5] = yeast transport mutant growth inhibition pilot in 384-well plates, post-Golgi transport modulator project (AID 636; in the data active = inhibition above about 31%); details: absorbance 615 nm, about 18 h, stronger effect = higher value
[6] = growth suppression of yeast trafficking mutant, preliminary HTS, modulators of trafficking downstream of Golgi apparatus project, 1536-format plate, OD 615 nm (AID 637; in the data active = inhibition above about 30%); details: yeast transport mutant growth, absorbance 615 nm, 18 h; stronger effect = higher value
[7] = S. cerevisiae growth inhibition in permissive medium (OD615), pilot counter-assay for S. cerevisiae lifespan shortening project, permissive growth control (AID 705;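 active = growth inhibition above 25% in both replicates, a cutoff set 3 SD above the mean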); details: OD615, 24 h, at 10 µM, stronger effect = higher value
[8] = S. cerevisiae growth inhibition in restrictive medium, OD615, pilot screen, restrictive growth control, yeast lifespan reduction project (AID 706;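 active = growth inhibition above a set limit, 3 SD over mean compound inhibition, in both replicates, cut at about 43% in these data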;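 note: modified DeaD lifespan yeast strain shifted to restrictive glucose medium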); details: OD615, 48 h, at 10 µM, stronger effect = higher value
[9] = doxorubicin toxicity protection in MRP-1 cells – H69AR cells, CellTiter-Glo, duplicate, MRP-1 activator project, pilot screen (AID 807); details: H69AR viability with doxorubicin, CellTiter-Glo luminescence; at 10 µM; stronger effect = higher value;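 note: compound pretreatment 18-22 h then 72 h combined with doxorubicin; 0% = doxorubicin alone and 100% = vehicle without doxorubicin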
[10] = viability of HCT116 without oncogenic beta-catenin – human colon tumor cells, pilot screen (AID 823;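 active = cell viability at or below a set limit in both duplicate runs, the limit being the all-compound median minus 4 SD, cut at about 23% in these data, passing the limit was not always enough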;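 note: 0% = wells killed by 20 µM Hyamine and 100% = untreated DMSO cell wells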); details: HCT116 beta-catenin knockout viability, CellTiter-Glo, 60 h; at 10 µM; stronger effect = lower value
[11] = RAM pathway blockade in budding yeast – dse1pr::URA3 reporter, 5-FOA selection, pilot screen (AID 869;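 active = inhibition over a set limit, the all-compound mean plus 3 SD, in both replicate runs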;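 note: 0% = DMSO wells with no growth and 100% = 10 µM 1-NA-PP1 with full growth; RAM network block rescues cells from 5-FOA so hits raise OD615 growth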); details: S. cerevisiae dse1pr::URA3 5-FOA growth, OD615, 2 d; at 10 µM; stronger effect = higher value; strain carries analog-sensitive mutant Cbk1 kinase
[12] = RAM signaling pathway blockade in yeast – S. cerevisiae, Pdr1DBD-CYC8 efflux-inhibited sensitized strain, primary screen (AID 1298;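 active = RAM network inhibition above 8.4% in each of two replicates, 3 SD over the compound average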;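 note: 0% = DMSO untreated cells without growth and 100% = 10 µM 1-NA-PP1 full growth; higher means more yeast growth rescued from 5-FOA killing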); details: S. cerevisiae cbk1-as DSE1-URA3 strain, 5-FOA growth OD615, 2 d; at 50 µM; stronger effect = higher value
[13] = viability of PTEN-null HCT116 cells – cell-based, HCT116 clonal line, CellTiter-Glo, pilot screen (AID 824;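 active = viability at or below 27.92% in each of two runs, the all-compound median minus 4 SD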;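 note: 0% = 20 µM Hyamine control and 100% = vehicle cell control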); details: HCT116 PTEN-deleted viability, 60 h, at 10 µM, stronger effect = lower value
[14] = H69AR cells + 2 uM doxorubicin, measured here: viability with 2 uM doxorubicin, stronger effect = lower value
[15] = H69AR cells, compound alone cytotoxicity

Row | SMILES | viability [1] | viability [2] | viability [3] | differential viability (reversal) ([4]; H69AR cells + 2 uM doxorubicin) | viability [4, 14] [%] | viability [4, 15] [%] | inhibition [5] | inhibition [6] | growth inhibition [7] | growth inhibition [8] | viability increase [9] | viability [10] | inhibition [11] | RAM network inhibition [12] | viability [13]
1 | CCOC(=O)Cn1c(CN(C)Cc2ccccc2)nc2c1c(=O)n(C)c(=O)n2C | 94% (inactive) | 112% (inactive) | 87.1% (inactive) | -9.54% (inactive) | 96.6 | 87.1 | -7.43% (inactive) | 0.18% (inactive) | -28.8% (inactive) | -4.63% (inactive) | -2.98% (inactive) | 82.9% (inactive) | 0.24% (inactive) | -0.42% (inactive) | –
2 | Cc1ccc2c(c1)C1CCCC3C1N2CC(=O)N3Cc1ccccc1 (stereo not given) | 117% (inactive) | – | 75.5% (inactive) | -5.75% (inactive) | 81.3 | 75.5 | 0.27% (inactive) | 0.97% (inactive) | -8.15% (inactive) | -24.9% (inactive) | -0.44% (inactive) | – | 2.56% (inactive) | 7.32% (inactive) | 53.3% (inactive)
3 | Cc1ccc(N2C(=O)c3oc4ccccc4c(=O)c3C2c2cccc(O)c2)nc1 (stereo not given) | 102% (inactive) | 59.1% (inactive) | 91.8% (inactive) | -11.7% (inactive) | 103 | 91.8 | 0.9% (inactive) | 2.17% (inactive) | -6.7% (inactive) | -3.53% (inactive) | 1.12% (inactive) | 73.1% (inactive) | 3.22% (inactive) | 7.27% (inactive) | 71.7% (inactive)
4 | NC(=O)c1sc2nc(N3CCCCC3)c3c(c2c1N)CCCC3 | 75% (inactive) | 82.8% (inactive) | 85.7% (inactive) | -0.75% (inactive) | 86.4 | 85.7 | -6.89% (inactive) | 2.17% (inactive) | 8.56% (inactive) | – | -3.63% (inactive) | 104% (inactive) | 0.715% (inactive) | 5.61% (inactive) | 94.6% (inactive)
5 | COC(=O)c1cc(=O)n(Cc2ccc3c(c2)OCO3)c(=Nc2ccccc2)s1 | 90% (inactive) | – | – | -4.97% (inactive) | 43.1 | 38.1 | -5.2% (inactive) | 4.43% (inactive) | 4.22% (inactive) | -1% (inactive) | -5.95% (inactive) | 71.1% (inactive) | 3.41% (inactive) | 5.96% (inactive) | 73.3% (inactive)
6 | FC(F)(F)c1cc(-c2ccco2)nc(NCc2ccco2)n1 | 119% (inactive) | 101% (inactive) | 62.2% (inactive) | -15.6% (inactive) | 77.8 | 62.2 | -2.7% (inactive) | 24.2% (inactive) | 3.24% (inactive) | -11.4% (inactive) | -6.31% (inactive) | – | 1.14% (inactive) | -0.41% (inactive) | 59.1% (inactive)
7 | O=C(Nc1ncc(Cc2ccccc2)s1)C1CCCO1 (stereo not given) | 91.5% (inactive) | 84.3% (inactive) | 103% (inactive) | 10.9% (inactive) | 92.2 | 103 | -4.67% (inactive) | -9.34% (inactive) | -14.2% (inactive) | 3.14% (inactive) | 1.91% (inactive) | 103% (inactive) | 0.015% (inactive) | -2.16% (inactive) | 103% (inactive)
8 | COC(=O)c1[nH]c2c(c1C)C(=O)CC(c1cc(OC)ccc1OC)C2 (stereo not given) | 98.5% (inactive) | – | 14.9% (active) | -37% (inactive) | 51.9 | 14.9 | -6.8% (inactive) | -6.33% (inactive) | -10.4% (inactive) | -8.8% (inactive) | -5.77% (inactive) | 34.6% (inactive) | – | 1.94% (inactive) | 29.4% (inactive)
9 | CC(C)C(CO)NC(=O)CC(=O)NC(CO)C(C)C (stereo not given) | 93% (inactive) | 101% (inactive) | 103% (inactive) | 21.4% (inactive) | 81.4 | 103 | -4.8% (inactive) | -0.91% (inactive) | -4.75% (inactive) | -1.44% (inactive) | -0.9% (inactive) | 105% (inactive) | 2.15% (inactive) | 6.33% (inactive) | 97.3% (inactive)
10 | CC(C(=O)Oc1ccc2c(c1)OCO2)N1C(=O)c2ccccc2C1=O (stereo not given) | – | 79.5% (inactive) | 84.3% (inactive) | -10.1% (inactive) | 94.4 | 84.3 | -1.69% (inactive) | 1.27% (inactive) | -0.745% (inactive) | 13.1% (inactive) | -1.6% (inactive) | 99.3% (inactive) | 1.38% (inactive) | 0.12% (inactive) | 105% (inactive)
11 | CC(C)=CC(=O)OCC(=O)NC(=O)NC(C)(C)C | – | 103% (inactive) | 97% (inactive) | -3.87% (inactive) | 101 | 97 | 0.52% (inactive) | -3.97% (inactive) | 1.02% (inactive) | 3.65% (inactive) | -3.01% (inactive) | 104% (inactive) | 2.76% (inactive) | 2.91% (inactive) | –
12 | Cc1ccc(-c2cc(C(F)F)nc(N3CCC(C)CC3)n2)cc1 | – | 85.7% (inactive) | 91.1% (inactive) | 1.39% (inactive) | 89.7 | 91.1 | -4.47% (inactive) | 1.75% (inactive) | 3.35% (inactive) | 6.11% (inactive) | 1.95% (inactive) | 100% (inactive) | 2.67% (inactive) | 6.64% (inactive) | 101% (inactive)
13 | CCCN1CCN(C(=O)c2cn(CC(C)C)c(=O)c3cc(OC)c(OC)cc23)CC1 | – | 93.1% (inactive) | 78% (inactive) | -0.945% (inactive) | 78.9 | 78 | -4.74% (inactive) | 4.92% (inactive) | -19.2% (inactive) | -0.27% (inactive) | -2.46% (inactive) | 100% (inactive) | 2.42% (inactive) | 2.08% (inactive) | 88.4% (inactive)
14 | O=C(COC(=O)C1(c2ccccc2F)CCCC1)NC1CCS(=O)(=O)C1 (stereo not given) | – | 118% (inactive) | 97.2% (inactive) | 3.27% (inactive) | 93.9 | 97.2 | -1.69% (inactive) | -2.06% (inactive) | 5.97% (inactive) | 2.54% (inactive) | -0.5% (inactive) | 99.4% (inactive) | 0.035% (inactive) | 3.94% (inactive) | 95.3% (inactive)
15 | Cc1nnc(N(Cc2ccco2)C(=O)c2cccc(C#N)c2)s1 | – | 84.1% (inactive) | 94.6% (inactive) | -3.37% (inactive) | 97.9 | 94.6 | -1.69% (inactive) | -6.35% (inactive) | -6.52% (inactive) | 6.42% (inactive) | -0.66% (inactive) | 103% (inactive) | 1.8% (inactive) | 4.13% (inactive) | 98.5% (inactive)
16 | Cc1cc2ncn(C(=O)N3CCOCC3)c2cc1C | – | 95.4% (inactive) | 92.2% (inactive) | 7.56% (inactive) | 84.6 | 92.2 | -2.47% (inactive) | -6.03% (inactive) | 0.665% (inactive) | -2.19% (inactive) | -1.25% (inactive) | 97.3% (inactive) | 1.22% (inactive) | 4.08% (inactive) | 97.3% (inactive)
17 | COc1ccccc1NC(=O)N(Cc1ccccc1)c1ccccn1 | – | 83.4% (inactive) | 85.3% (inactive) | -5.91% (inactive) | 91.2 | 85.3 | -5.58% (inactive) | -4.92% (inactive) | -9.36% (inactive) | -2.62% (inactive) | 0.35% (inactive) | 87% (inactive) | 2.24% (inactive) | 6.47% (inactive) | 88.6% (inactive)
18 | CCCCC(NC(C)=O)c1nc2ccccc2n1CCC (stereo not given) | – | 93.9% (inactive) | 100% (inactive) | 10.6% (inactive) | 89.7 | 100 | 1.32% (inactive) | 7.62% (inactive) | -5.8% (inactive) | -2.95% (inactive) | -0.99% (inactive) | 93.6% (inactive) | 1.44% (inactive) | -0.69% (inactive) | 93.3% (inactive)
19 | COc1cccc2cc(C(=O)Nc3cccnc3N3CCOCC3)c(=O)oc12 | – | 101% (inactive) | 94.3% (inactive) | 10.1% (inactive) | 84.2 | 94.3 | -4.03% (inactive) | 3.65% (inactive) | -8.22% (inactive) | -21.8% (inactive) | -3.74% (inactive) | 101% (inactive) | 3.31% (inactive) | 1.45% (inactive) | 98.8% (inactive)

— PubChem BioAssay
